# Sampled rows, rich in hits. Any-hit rate of the full collection: about 3.5%.
# TEAD-YAP block – TEAD-YAP interaction inhibition, primary screen, TEAD-YAP interaction inhibitor project, luminescence, HEK-TIYL cells. TEAD-Gal4/YAP UAS-luciferase luminescence. hit rate 1.4% among 640,000. inhibition, % at 9.12 µM; in the data active means inhibition above about 32%
# MITF primary – MITF inhibitors, primary screen, biochemical, AlphaScreen, human. hit rate 0.91% among 650,000. AlphaScreen MITF homodimerization, bead proximity signal. Microphthalmia-associated transcription factor (Homo sapiens), O75030. inhibition, % at 2.6 µM; in the data active means inhibition above about 50%
# Target sequence (O75030 whole entry, looked up): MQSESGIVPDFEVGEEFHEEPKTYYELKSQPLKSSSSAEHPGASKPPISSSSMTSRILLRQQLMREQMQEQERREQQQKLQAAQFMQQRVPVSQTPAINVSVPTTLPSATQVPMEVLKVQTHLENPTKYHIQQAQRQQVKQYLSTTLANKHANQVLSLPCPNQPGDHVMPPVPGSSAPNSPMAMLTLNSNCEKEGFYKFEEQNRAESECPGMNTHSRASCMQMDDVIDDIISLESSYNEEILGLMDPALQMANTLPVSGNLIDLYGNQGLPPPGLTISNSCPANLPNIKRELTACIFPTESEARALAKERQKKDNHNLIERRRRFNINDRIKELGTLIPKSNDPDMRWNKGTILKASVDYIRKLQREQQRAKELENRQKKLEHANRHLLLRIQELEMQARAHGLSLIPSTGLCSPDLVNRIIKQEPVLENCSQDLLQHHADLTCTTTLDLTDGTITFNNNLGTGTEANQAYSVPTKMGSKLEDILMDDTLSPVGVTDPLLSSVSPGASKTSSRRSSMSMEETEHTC
# GPR151 ag – activators of human GPR151, primary screen, cell-based, PathHunter beta-arrestin, luminescence; G-protein coupled receptor 151 (Homo sapiens), Q8TDV0; PathHunter beta-arrestin GPR151 cells; activation, % at 11.2 µM; hit rate 1% among 650,000; in the data active means activation above about 4.9%
# FBW7 activator – FBW7 E3 ligase activators, primary screen, biochemical, AlphaScreen, human. AlphaScreen FBW7–phospho-cyclin E peptide binding, activator screen. normalized activity (activation), % at 26.1 µM. hit rate 0.13% among 650,000; in the data active means normalized activity above about 1.9%;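 further: purified mutant Fbw7 with reduced substrate affinity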
# GPR151 confirm – GPR151 activators, triplicate retest, confirmation, cell-based, PathHunter beta-arrestin, luminescence | shares compounds with GPR151 ag | GPR151 PathHunter beta-arrestin cells, 90 min; % of EA-reagent control over plate median | activation, % at 11.2 µM | 6,700 tested, under 10 active | AID 1508609, 2020;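 active means mean percent activation across replicates above the confirmation screen cutoff of 4.91%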
# GPR119 ag – GPR119 activators in beta-arrestin cells, counter-screen for GPR151 activator project, cell-based, PathHunter beta-arrestin, luminescence, triplicate. hit rate 0.3% among 6,700. shares compounds with GPR151 ag. 90 min; 0 = compound-well median, 100 = enzyme-acceptor control. activation, % at 11.2 µM;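 active means mean percent activation in the counterscreen above 29.09%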;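 further: counterscreen on off-target GPR119 to flag nonselective hits from the GPR151 activator screen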
# Hits are given with their value; i = inactive; nt = no result given; ! = a repeat was not active.
SMILES,TEAD-YAP block,MITF primary,GPR151 ag,FBW7 activator,GPR151 confirm,GPR119 ag
O=C(O)CCC(=O)Nc1cccc(-c2nnc(-c3ccccc3)o2)c1,i,i,5.0,i,i,i
Cc1nccn1CCNC(=O)c1ccc(F)c(F)c1,i,i,9.9,i,i,i
O=C(Nc1ccc2oc(-c3ccc(F)cc3Cl)nc2c1)c1ccccc1Br,i,i,i,i,nt,nt
O=C(CN1CCCC1)Nc1ccccc1N1CCOCC1,i,i,i,i,nt,nt
CCn1c(=O)c2c(nc3n(C)c(C)cn23)n(C)c1=O,i,i,8.0,i,i,i
O=C(O)c1ccc(Oc2ccc(N3C(=O)c4ccc(Oc5ccc([N+](=O)[O-])cc5)cc4C3=O)cc2)cc1,i,i,i,i,nt,nt
Cc1ccc(SCC(=O)O/N=C(\N)c2cccc([N+](=O)[O-])c2)cc1,i,i,5.2,i,i,i
O=C(CCc1nnc(CCc2c[nH]c3ccccc23)o1)NCC1CC1,i,i,5.4,i,i,i
COc1ccc(/C=N/n2c(SC)nnc(C(C)(C)C)c2=O)cc1OC,i,i,6.2,i,i,i
COc1ccc(CCNc2cc(C)nc(NC3CCC(O)CC3)n2)cc1 (stereo unspecified),i,i,6.8,i,i,i
COc1cc(-c2c(C#N)c(N)n3c(nc4ccccc43)c2C#N)ccc1OCCCC#N,i,i,7.3,i,i,i
COc1ccccc1N1CCN(C(=O)CS(=O)(=O)Cc2ccccc2)CC1,i,i,i,i,nt,nt
Cc1cc(C)cc(NS(=O)(=O)c2cc(C(N)=O)ccc2C)c1,i,i,13.0,i,i,i
Cc1ccc(N(C(C)C(=O)NC2CCCCCC2)S(C)(=O)=O)cc1C (stereo unspecified),i,i,i,i,nt,nt
Cc1cnc(Nc2ccncn2)nc1NCCc1ccc(O)cc1,i,i,i,i,nt,nt
O=C(c1ccccc1)N1CCN(c2nc(-c3ccc(Cl)cc3)cs2)CC1,i,i,i,i,nt,nt
Cc1ccn2cc(-c3ccc(NC(=O)c4ccc(Br)cc4)cc3)nc2n1,i,i,5.8,i,i,i
COc1cc(C)ccc1OCCN1CCNCC1,i,i,i,i,nt,nt
COc1ccc(S(=O)(=O)CCC(=O)Nc2nc3ccc(C)cc3s2)cc1,i,i,i,i,nt,nt
Clc1ccc(CN2CCc3nc(-c4ccccn4)nc(N4CCOCC4)c3C2)s1,i,i,5.1,i,i,i
CCOC(=O)Cn1nnnc1CN(Cc1ccccc1)Cc1cc2cc(C)ccc2[nH]c1=O,i,i,6.4,i,i,i
COc1ccc(C(=O)Nn2c(C3CC3)nc3ccccc3c2=O)c(OC)c1,i,i,i,i,nt,nt
NC1=NC(=O)/C(=C/c2cn[nH]c2-c2ccccc2)S1,i,i,i,i,nt,nt
COc1cccc(/C=C2\SC(N3CCCC3)=NC2=O)c1OC,i,i,i,i,nt,nt
O=C(Cc1cn(-c2ccc(Cl)nn2)c2ccccc12)NCCN1CCOCC1,i,i,7.8,i,i,i
SMILES,TEAD-YAP block,MITF primary,GPR151 ag,FBW7 activator,GPR151 confirm,GPR119 ag
Cc1cnn(C)c1C(=O)Nc1c2c(nn1-c1nc3ccccc3s1)CCC2,i,i,19.8,i,i,i
CCC(=O)N1c2ccccc2NC2=C(C(=O)CC(C)(C)C2)C1c1ccc(Cl)cc1 (stereo unspecified),i,i,5.1,i,i,i
CCCc1ncc(C(O)c2ccc(N(C)C)cc2)n1C (stereo unspecified),i,i,i,i,nt,nt
Nc1nc(Cl)cc(NCCN2CCOCC2)n1,i,i,i,i,nt,nt
CC(C)c1ccc(NC(=O)C(c2ccc3c(c2)OCO3)N(Cc2ccccc2)c2ccccc2)cc1 (stereo unspecified),i,i,5.7,i,i,i
OC1CCN(Cc2ccc3c(c2)CN(Cc2cccn2-c2ccccn2)CCO3)CC1,i,i,i,i,nt,nt
C=CCOc1ccc(/C=C2/C(=O)NC(=O)N(c3ccc(OCC)cc3)C2=O)cc1OCC,i,i,7.6,i,i,i
COc1ccc2ccc(=O)oc2c1,i,i,5.0,i,i,i
COc1ccc(OC)c(/C=C\c2onc(C)c2[N+](=O)[O-])c1,i,i,8.9,i,i,i
COc1cc(C2CC(=O)Nc3cc(C)c(C)cc32)cc(OC)c1OC (stereo unspecified),49,i,13,i,i,i
CCN1CCCC1CNS(=O)(=O)c1c(C)c(C)cc(C)c1C (stereo unspecified),i,i,i,i,nt,nt
Cc1cccc(NC(=O)c2ccc(CSc3ccc(Cl)cc3)cc2)c1,i,i,i,i,nt,nt
CN(C)S(=O)(=O)c1ccc(C(=O)CSc2n[nH]c(N)n2)cc1,i,i,9.6,i,i,i
COc1cn(CC(=O)NC(C)C)c(CSc2nc(C)cc(C)n2)cc1=O,i,i,i,i,nt,nt
CCOc1ccc(NC(=O)COC)cc1,i,i,5.4,i,i,i
Cn1c(=O)c2c(nc(SCc3ccccc3F)n2C)n(C)c1=O,i,i,4.9,i,i,i
Cc1nn(CC(=O)NC(C)C)c(=O)c2cc3ccsc3n12,i,i,i,i,nt,nt
CN(C(=O)c1cn(C)c(=O)c2ccccc12)c1ccccc1F,i,i,i,i,nt,nt
COc1ccc(/C=C2\C(=O)N(c3ccc(Cl)c(C(=O)O)c3)N=C2C)cc1OC,i,i,5.7,i,i,i
Cc1cc(C)n2nc(SCC(=O)Nc3ccccc3C(C)(C)C)nc2n1,i,i,i,i,nt,nt
CCOC(=O)N1CCC(Nc2c(NC(C)CC)c(=O)c2=O)CC1 (stereo unspecified),i,i,8.8,i,i,i
C=CCc1ccccc1OCCOc1ccc([N+](=O)[O-])cc1/C=N/NC(N)=O,i,i,6.2,i,i,i
CCCOc1ccccc1NC(=O)COc1ccc(C#N)cc1,i,i,12,i,i,i
O=C(CN(c1cccc([N+](=O)[O-])c1)S(=O)(=O)c1ccccc1)Nc1ccc(F)cc1F,i,i,i,i,nt,nt
Cc1c(CCO)sc[n+]1CC(=O)OC1CC(C)CCC1C(C)C (stereo unspecified),i,i,5.4,i,i,i
COc1cccc2cc(-c3csc(NC(=O)CCC(=O)N4CCC(C(N)=O)CC4)n3)c(=O)oc12,i,i,5.2,i,i,i
CCC(C(=O)NC(C)C)n1nc(C)n2c(cc3sccc32)c1=O (stereo unspecified),i,i,i,i,nt,nt
O=C(NCC1CCCO1)C1CCN(C(=O)N2CCOc3ccccc32)CC1 (stereo unspecified),i,i,9.7,i,i,i
CC(=O)Nc1ccc(-c2nc3ccc(NC(C)=O)cc3s2)cc1,i,i,i,i,nt,nt
